Structures are written as SMILES. Values joined by “and” are separate entries in the source; they are usually repeats but may differ in a detail not shown here. Equal values may be shown once. Inconclusive results are not listed. Entries that show only a call come without a potency. Active and inactive are the calls of the source. Calls follow the shape of the dose curve; as a rule, active = well fitted cell-killing curve with a large enough effect in the repeat runs; inconclusive = weak or mixed curves; inactive = flat fitted curve, though single readings scatter.
Potency is read from the fitted curve at half-maximal effect.

The nature of this assay: qHTS assay to identify small molecule antagonists of the TGF-beta/Smad signaling pathway - cell viability counter screen (AID 1346824). Also: nearly all actives have a fitted effect of over 50% in size. The following applies: SBE-bla HEK293T viability, CellTiter-Glo luminescence; series mostly up to 76.8 µM. An excerpt:
U.S. Tox21 Program National Center for Advancing Translational Sciences [NCATS] NIH Chemical Genomics Center [NCGC] U.S. Environmental Protection Agency [EPA] National Institutes of Environmental Health Sciences [NIEHS] National Toxicology Program [NTP] U.S. Food and Drug Administration [FDA] Tox21 Assay Overview: Transforming growth factor beta (TGF-beta) superfamily consists of a large number of structurally related dimeric proteins that act as hormones or local mediators in regulating a wide range of biological functions. This superfamily includes TGF-betas themselves, the bone morphogenetic proteins (BMPs) and the activins. These ligands induce oligomerization of serine/threonine receptor kinases and phosphorylate the cytoplasmic signaling molecules of Smad protein family. CellSensor SBE-bla HEK 293T cell line (Life Technologies, Carlsbad, CA), responsive to TGF-beta was used to screen Tox21 10K compound library for identification of agonists/antagonists of the Smad signaling pathway. This cell line contains a beta-lactamase reporter gene under control of the Smad binding element (SBE) stably integrated into HEK 293T cells. Also cytotoxicity of the compounds was tested in parallel by measuring the cell viability using CellTiter-Glo assay system in the same wells.
Tox21 Assay Protocol Summary: SBE-bla HEK 293T cells were dispensed at 4,000/well in 5 uL of assay medium into black wall/clear-bottom 1536-well plates using a Multidrop Combi (ThermoFisher Scientific, Waltham, MA) dispenser. After the assay plates were incubated at 37 C and 5% CO2 for an overnight, 23 nL of compounds dissolved in DMSO, positive controls or DMSO only was transferred to the assay plate by a Pintool station (Kalypsys, San Diego, CA). Compound transfer was followed by the addition of 1 uL of 0.25 ng/mL TGF-beta1 or assay buffer using two separate tips of Flying Reagent Dispenser (FRD, Aurora Discovery, San Diego, CA). The assay plates were incubated at 37 C and 5% CO2 for 5 hr. One uL of LiveBLAzer B/G FRET substrate (Life Technologies) was added using a Flying Reagent Dispenser (FRD, Aurora Discovery, San Diego, CA) and the plates were incubated at room temperature for 2 hr. Fluorescence intensity (405 nm excitation, 460 nm and 530 nm emissions) was measured using an Envision plate reader (PerkinElmer, Shelton, CT). For cytotoxicity read, 4 uL of CellTiter-Glo reagent (Promega Corporation, Madison, WI) was added to each well of the assay plates using FRD. After 30 min incubation at room temperature, the luminescence intensity was measured using ViewLux plate reader (PerkinElmer).
A general note: Quantitative high-throughput screening tests each substance at several concentrations.
In the case of `O=C1CC2(CCCC2)CC(=O)N1CCCCN1CCN(c2ncccn2)CC1`, the Potency entry was “inactive”. The same measure for `CO[Si](OC)(OC)c1ccccc1`: “inactive”.

As for `CC(=O)CC(=O)Nc1ccc2[nH]c(=O)[nH]c2c1`, the Potency entry was “inactive”. To `Cc1cccc([N+](=O)[O-])c1C(=O)O` belongs “inactive”. The same measure for `CC(=O)OCC1=C(C(=O)O)N2C(=O)[C@@H](NC(=O)Cc3cccs3)[C@H]2SC1`: “inactive”; for `C/C=C/c1ccc(OCC)c(O)c1`: “inactive”; for `CCN(CC)CCOc1ccc(/C(=C(\Cl)c2ccccc2)c2ccccc2)cc1`: “inactive”.

For the compound `CC(COc1ccccc1)N(CCCl)Cc1ccccc1` (stereo not given), the Potency entry was “inactive”. The same measure for `Cc1cc(C2(c3cc(C)c(O)cc3C)OS(=O)(=O)c3ccccc32)c(C)cc1O`: “inactive”; for `CC(C(O)c1ccc(O)cc1)N1CCC(Cc2ccccc2)CC1` (stereo not given): “inactive”; for `NCCCCCC(=O)O`: “inactive”. As to `CC(C)CCOCc1ccccc1`, the Potency result was “inactive”. With `CCCCCCCCCCCC[N+](C)(C)C`, the Potency result is “inactive”. In the case of `O=C(O)Cn1cnnn1`, the Potency entry is “inactive”. The same measure for `CC(C)(C)NC(=O)[C@@H]1CN(Cc2cccnc2)CCN1C[C@@H](O)C[C@@H](Cc1ccccc1)C(=O)N[C@H]1c2ccccc2C[C@H]1O`: “inactive”. To `CC(C)(C)c1ccccc1` belongs “inactive”; to `CC(C)(C)NCC(O)c1cc(O)cc(O)c1` (stereo not given), “inactive”; to `O=C(Cl)c1cccc(C(=O)Cl)c1`, “inactive”.

In the case of `CC(=O)N[C@@H](CS)C(=O)O`, the Potency entry is “inactive”.

As for `CCCNC(C)C(=O)Nc1ccccc1C` (stereo not given), the Potency entry was “inactive”. On to `O=C(OCc1ccccc1)c1ccc(O)cc1`, for which the Potency entry is “inactive”. The same measure for `Nc1ccc(O)cc1`: “inactive”; for `CCn1c2ccccc2c2cc(N)ccc21`: “inactive”. The same measure for `O=Cc1ccc(Cl)cc1`: “inactive”. To `COC(=O)/C=C/c1ccccc1` belongs “inactive”; to `COc1ccc(Cc2cnc(N)nc2N)cc1OC`, “inactive”. With `O=C(Nc1ccccc1SSc1ccccc1NC(=O)c1ccccc1)c1ccccc1`, the Potency result was “inactive”. `O=C1Nc2ccccc2C1(c1ccc(O)cc1)c1ccc(O)cc1`: the Potency result was “inactive”. For the compound `CC[C@H]1CN2CCc3cc(OC)c(OC)cc3[C@@H]2C[C@@H]1C[C@H]1NCCc2cc(OC)c(OC)cc21`, the Potency entry was “inactive”. To `CNC1(C)C2CCC(C2)C1(C)C` (stereo not given) belongs “inactive”; to `Nc1cc(S(=O)(=O)O)cc2cc(S(=O)(=O)O)cc(O)c12`, “inactive”. The same measure for `NNCCc1ccccc1`: “inactive”. Take `NC(N)=Nc1nc(CSCC/C(N)=N/S(N)(=O)=O)cs1`: the Potency result is “inactive”. To `CCC(CO)(CO)COCC(CC)(CO)CO` belongs “inactive”; to `OCCOCCN1CCN(C(c2ccccc2)c2ccc(Cl)cc2)CC1` (stereo not given), “inactive”.

As to `CCN(CC)C(=S)SSC(=S)N(CC)CC`, the Potency entry is “inactive”.

As to `CC1=CC(=O)c2ccccc2C1=O`, the Potency is 49 µM (active). To `Cc1ccc(S(=O)(=O)Oc2ccc(N=Nc3ccc(-c4ccc(N=Nc5c(O)ccc6cc(S(=O)(=O)O)cc(S(=O)(=O)O)c56)c(C)c4)cc3C)cc2)cc1` belongs “inactive”. To `N[C@@H]1CONC1=O` belongs “inactive”; to `Cc1cc(OCCOCC[N+](C)(C)Cc2ccccc2)ccc1C(C)(C)CC(C)(C)C`, 43.4 µM (active) and 23.9 µM (active).

The record behind these values is PubChem BioAssay (Tox21).
